# Results filed as inconclusive are left out. Active and inactive are the calls of the source. Rule for the calls, unless noted: active = hit-call score of the fitted dose curve at least 0.9, where 1 is the maximum; inactive = score below 0.9.
# Columns and labels:
# [1] = ATG_PXRE_CIS: Attagene CIS-FACTORIAL HepG2 Assay for human Pregnane X Receptor Element (PXRE) (AID 2282957); details: HepG2 Attagene CIS-FACTORIAL PXRE reporter, mRNA; actives raise or lower the signal
# In short: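 Read-out: fluorescence of reporter-specific RT-PCR products resolved by capillary electrophoresis, fitted bidirectionally relative to DMSO. Human HepG2 liver cells carried transfected cis-promoter reporter units and were exposed to chemicals for 24 h.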
# [2] = ATG_PPRE_CIS: Attagene CIS-FACTORIAL HepG2 Assay for human Peroxisome Proliferator-activated Response Element (PPRE) (AID 2282958); details: HepG2 PPRE cis-element reporter, Attagene transcription factor profiling; actives raise or lower the signal
# In short: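 Cells are first transfected transiently with the multiplexed reporter library, then dosed for 24 h. Total RNA is reverse-transcribed, amplified, fluorescently end-labeled and HpaI-cut before capillary electrophoresis; activity is fitted bidirectionally against DMSO controls.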
# [3] = ATG_RORE_CIS: Attagene CIS-FACTORIAL HepG2 Assay for human RAR-related Orphan Receptor Element (RORE) (AID 2282959); details: HepG2 Attagene cis-factorial RORE reporter, mRNA; actives raise or lower the signal
# In short: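 Cells were HepG2 carrying transfected cis-regulated reporter constructs, dosed for 24 hours. Total RNA was reverse-transcribed and reporter cDNA amplified, fluorescently labeled and sized by capillary electrophoresis. Activity was fitted bidirectionally relative to DMSO.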
# [4] = ATG_Sox_CIS: Attagene CIS-FACTORIAL HepG2 Assay for human SRY-box transcription factor (SOX) (AID 2282960); details: HepG2 Attagene cis-factorial SOX reporter, mRNA; actives raise or lower the signal
# In short: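 Transient MRTU transfection of HepG2; 24 h compound incubation; TriZol RNA, oligo(dT) RT, PCR, 6-FAM primer extension, HpaI cut, CE. Bidirectional fit, DMSO = baseline.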
# [5] = target: Transcription factor Sp1 (Homo sapiens) (UniProt P08047); test: ATG_Sp1_CIS: Attagene CIS-FACTORIAL HepG2 Assay for human Specificity Protein 1 (Sp1) (AID 2282961); details: HepG2 Sp1 cis-reporter transcription, actives raise or lower the signal
# In short: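 Endogenous Sp1 activity was gauged in human liver HepG2 cells bearing transfected reporter units under a cis-regulating promoter. After 24 h dosing, reporter mRNA was quantified by RT-PCR with capillary electrophoresis, and activity fitted bidirectionally versus DMSO.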
# [6] = ATG_SREBP_CIS: Attagene CIS-FACTORIAL HepG2 Assay for human Sterol Regulatory Element Binding (SREBP) (AID 2282962); details: HepG2 Attagene cis-factorial SREBP reporter, mRNA; actives raise or lower the signal
# In short: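 In this cis-format assay, HepG2 liver cells express reporters controlled by promoter elements responsive to native transcription factors. Exposure lasts 24 h; reporter mRNA fluorescence from capillary electrophoresis gives the signal, fitted bidirectionally against DMSO.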
# [7] = target: Signal transducer and activator of transcription 3 (Homo sapiens) (UniProt P40763); test: ATG_STAT3_CIS: Attagene CIS-FACTORIAL HepG2 Assay for human Signal Transducer and Activator of Transcription 3 (STAT3) (AID 2282963); details: HepG2, Attagene cis-factorial STAT3 reporter transcription; actives raise or lower the signal
# In short: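 Cis-factorial format: endogenous transcription factors in HepG2 drive transfected reporter units. After 24 h treatment, reporter RNA was reverse-transcribed, amplified, FAM-labelled and HpaI-digested before CE analysis; activity scored in both directions against DMSO.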
# [8] = ATG_TA_CIS: Attagene CIS-FACTORIAL HepG2 Assay for human TA Basal Promoter (AID 2282964); details: HepG2 Attagene CIS-factorial TA basal promoter reporter; actives raise or lower the signal
# In short: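 HepG2 cells transiently transfected with multiplexed cis-promoter reporter units, dosed 24 h. Reporter mRNA measured by RT-PCR, 6-FAM labelling, HpaI digestion and capillary electrophoresis; bidirectional fit versus DMSO baseline, serving as background control.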
# [9] = ATG_TCF_b_cat_CIS: Attagene CIS-FACTORIAL HepG2 Assay for human T-Cell-Factor with beta-catenin (TCF/b-cat) (AID 2282965); details: HepG2 TCF/beta-catenin cis-reporter transcription, actives raise or lower the signal
# In short: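 Measured: reporter mRNA in HepG2 transiently transfected with cis-promoter reporter units, 24 h after chemical addition. Fitting was bidirectional, DMSO as negative control.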
# [10] = ATG_TAL_CIS: Attagene CIS-FACTORIAL HepG2 Assay for human TAL Basal Promoter (AID 2282966); details: HepG2 Attagene cis-factorial TAL promoter reporter; actives raise or lower the signal;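 note: background control endpoint measuring basal TAL promoter reporter mRNA not a specific factor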
# In short: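 HepG2, transient MRTU transfection, 24 h compound exposure; RNA → oligo(dT) RT → PCR → 6-FAM primer extension → HpaI digest → CE fluorescence. Bidirectional curve fit vs DMSO. Background-control readout.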
# [11] = ATG_TGFb_CIS: Attagene CIS-FACTORIAL HepG2 Assay for human Transforming Growth Factor (TGF) (AID 2282967); details: HepG2 Attagene CIS TGFb reporter, mRNA transcription; actives raise or lower the signal
# In short: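 HepG2 cells transiently transfected with cis-promoter-driven multiplexed reporter units; 24 h compound exposure. Reporter mRNA measured by RT-PCR, 6-FAM labeling, HpaI digestion and capillary electrophoresis; bidirectional fit versus DMSO baseline.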
# [12] = ATG_VDRE_CIS: Attagene CIS-FACTORIAL HepG2 Assay for human Vitamin D Receptor Element (VDRE) (AID 2282968); details: HepG2 VDRE cis-reporter transcription, actives raise or lower the signal
# In short: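 Measures endogenous factor activity through cis-element-driven reporter transcripts in transiently transfected HepG2. Cells are treated 24 h; reporter mRNA is quantified by RT-PCR and capillary electrophoresis; fitting is bidirectional.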
# [13] = target: Estrogen receptor (Homo sapiens) (UniProt P03372); test: ATG_ERa_TRANS: Attagene TRANS-FACTORIAL HepG2 Assay for human Estrogen Receptor alpha (ERa) (AID 2282970; active = hit-call score of the fitted dose curve at least 0.9, where 1 is the maximum); details: HepG2 Attagene TRANS ERa GAL4 reporter, mRNA
# In short: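 Reporter mRNA induction after 24 hours, detected by fluorescent RT-PCR and capillary electrophoresis, gives the read-out. Cells are HepG2 transiently transfected with GAL4-UAS reporter transcription units responding to chimeric NR-Gal4. Activity is taken as gain of signal over DMSO baseline.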
# [14] = target: Steroid hormone receptor ERR1 (Homo sapiens) (UniProt P11474); test: ATG_ERRa_TRANS: Attagene TRANS-FACTORIAL HepG2 Assay for human Estrogen-Related Receptor alpha (ERRa) (AID 2282971; active = hit-call score of the fitted dose curve at least 0.9, where 1 is the maximum); details: HepG2 Attagene TRANS reporter, ERRa transactivation
# In short: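 Transfected HepG2, 24 h dosing, ERRa-Gal4 chimera driving GAL4-UAS reporter. Readout: reporter mRNA via RT-PCR plus capillary electrophoresis (fluorescence). Positive direction vs DMSO control.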
# [15] = target: X-box-binding protein 1 (Homo sapiens) (UniProt P17861); test: ATG_Xbp1_CIS: Attagene CIS-FACTORIAL HepG2 Assay for human X-box Binding Protein 1 (XBP1) (AID 2282972); details: HepG2 XBP1 cis-element reporter, Attagene multiplex; actives raise or lower the signal
# In short: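 Changes in reporter transcript abundance, read by RT-PCR and capillary electrophoresis, reflect endogenous transcription factor activity. Transfected HepG2 cells received compound for 24 hours; DMSO defined baseline for bidirectional analysis.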
# [16] = ATG_M_19_TRANS: Attagene TRANS-FACTORIAL HepG2 Assay for M19 Transcription Factor (Internal Marker) (AID 2282974; active = hit-call score of the fitted dose curve at least 0.9, where 1 is the maximum); details: HepG2 Attagene TRANS-FACTORIAL M19 internal marker reporter
# In short: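 Cells: human HepG2, transiently transfected with multiplexed reporter transcription units. Exposure: 24 h. Detection: RT-PCR of reporter mRNA with capillary electrophoresis. Analysis: gain-of-signal vs DMSO.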
# [17] = target: Glucocorticoid receptor (Homo sapiens) (UniProt P04150); test: ATG_GR_TRANS: Attagene TRANS-FACTORIAL HepG2 Assay for human Glucocorticoid Receptor (GR) (AID 2282978; active = hit-call score of the fitted dose curve at least 0.9, where 1 is the maximum;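 note: activators score as hits since higher reporter transcript over DMSO is fitted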); details: HepG2 Attagene TRANS GR reporter, mRNA transcription
# In short: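 In this trans-factorial format, exogenous NR-GAL4 chimeric proteins in transfected HepG2 cells regulate GAL4-UAS reporter transcription. After 24 h treatment, reporter mRNA induction relative to DMSO is read by RT-PCR and capillary electrophoresis.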
# [18] = target: Nuclear receptor subfamily 1 group I member 3 (Homo sapiens) (UniProt Q14994); test: ATG_CAR_TRANS: Attagene TRANS-FACTORIAL HepG2 Assay for human Constitutive Androstane Receptor (CAR) (AID 2282969; active = hit-call score of the fitted dose curve at least 0.9, where 1 is the maximum;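 note: activators raise reporter mRNA above DMSO so AC50 marks induction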); details: HepG2 Attagene TRANS-FACTORIAL CAR reporter
# In short: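 Signal is reporter mRNA induction relative to DMSO, measured 24 h after dosing by RT-PCR with fluorescent primer extension and capillary electrophoresis. Human HepG2 liver cells carried transiently transfected chimeric NR-Gal4/GAL4-UAS reporter constructs.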
# [19] = ATG_GAL4_TRANS: Attagene TRANS-FACTORIAL HepG2 Assay for GAL4 (Internal Marker) (AID 2282976; active = hit-call score of the fitted dose curve at least 0.9, where 1 is the maximum); details: HepG2 Attagene TRANS GAL4 internal marker reporter
# In short: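 RT-PCR/capillary electrophoresis readout of reporter mRNA. HepG2, transient MRTU transfection (GAL4-UAS reporters), 24 h compound exposure. Background-control endpoint, positive direction vs DMSO baseline.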
# Signal transducer and activator of transcription 3 (Homo sapiens), sequence (P40763 whole entry, looked up): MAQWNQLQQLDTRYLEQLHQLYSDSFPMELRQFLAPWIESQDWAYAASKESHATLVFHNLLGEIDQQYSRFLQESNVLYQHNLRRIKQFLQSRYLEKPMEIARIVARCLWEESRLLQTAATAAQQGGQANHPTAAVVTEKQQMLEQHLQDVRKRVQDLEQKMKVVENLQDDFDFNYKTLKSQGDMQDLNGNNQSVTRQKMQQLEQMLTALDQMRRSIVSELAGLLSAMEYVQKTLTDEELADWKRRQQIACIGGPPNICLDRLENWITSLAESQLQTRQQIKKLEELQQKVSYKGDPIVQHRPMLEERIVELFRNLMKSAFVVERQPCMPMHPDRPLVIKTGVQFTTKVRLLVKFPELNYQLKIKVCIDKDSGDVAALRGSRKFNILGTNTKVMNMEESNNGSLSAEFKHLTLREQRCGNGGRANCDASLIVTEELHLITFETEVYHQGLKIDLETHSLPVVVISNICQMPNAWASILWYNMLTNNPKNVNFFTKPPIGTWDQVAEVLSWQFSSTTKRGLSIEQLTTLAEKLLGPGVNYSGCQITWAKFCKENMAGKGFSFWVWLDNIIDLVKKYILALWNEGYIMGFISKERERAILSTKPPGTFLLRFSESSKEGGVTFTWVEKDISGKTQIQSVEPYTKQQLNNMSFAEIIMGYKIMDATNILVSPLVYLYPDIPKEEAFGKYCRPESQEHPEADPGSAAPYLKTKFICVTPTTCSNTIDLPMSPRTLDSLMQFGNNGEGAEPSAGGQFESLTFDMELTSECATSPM
# X-box-binding protein 1 (Homo sapiens), sequence (P17861 whole entry, looked up): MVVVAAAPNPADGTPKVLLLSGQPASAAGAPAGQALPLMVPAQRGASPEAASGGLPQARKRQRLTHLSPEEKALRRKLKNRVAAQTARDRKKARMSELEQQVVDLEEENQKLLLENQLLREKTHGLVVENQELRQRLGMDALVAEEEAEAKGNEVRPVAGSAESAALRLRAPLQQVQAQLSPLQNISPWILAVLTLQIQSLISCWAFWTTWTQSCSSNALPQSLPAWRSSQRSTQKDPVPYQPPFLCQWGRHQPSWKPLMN
# Glucocorticoid receptor (Homo sapiens), sequence (P04150 whole entry, looked up, the tested form may be a part): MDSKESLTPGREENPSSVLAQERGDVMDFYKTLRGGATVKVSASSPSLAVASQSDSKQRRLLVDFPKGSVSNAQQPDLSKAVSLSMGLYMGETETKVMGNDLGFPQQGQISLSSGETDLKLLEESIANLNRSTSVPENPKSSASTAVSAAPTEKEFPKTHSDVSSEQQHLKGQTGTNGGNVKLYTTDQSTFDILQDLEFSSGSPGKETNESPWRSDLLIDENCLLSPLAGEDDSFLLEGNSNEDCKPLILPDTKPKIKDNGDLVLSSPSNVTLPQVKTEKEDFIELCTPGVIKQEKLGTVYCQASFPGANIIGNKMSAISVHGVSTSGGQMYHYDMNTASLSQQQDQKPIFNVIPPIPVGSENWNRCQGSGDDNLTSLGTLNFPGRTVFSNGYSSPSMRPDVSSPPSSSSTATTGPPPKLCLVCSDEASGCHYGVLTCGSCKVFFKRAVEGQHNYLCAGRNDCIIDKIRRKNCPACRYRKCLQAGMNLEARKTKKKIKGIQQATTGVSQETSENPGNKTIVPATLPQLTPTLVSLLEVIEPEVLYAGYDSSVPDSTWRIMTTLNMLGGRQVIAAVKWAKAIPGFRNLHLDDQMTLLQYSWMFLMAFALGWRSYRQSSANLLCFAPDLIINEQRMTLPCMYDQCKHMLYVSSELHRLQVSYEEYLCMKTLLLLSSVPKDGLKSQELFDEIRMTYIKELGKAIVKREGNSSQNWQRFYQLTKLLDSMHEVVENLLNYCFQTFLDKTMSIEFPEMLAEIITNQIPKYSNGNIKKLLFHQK
# Steroid hormone receptor ERR1 (Homo sapiens), sequence (P11474 whole entry, looked up, the tested form may be a part): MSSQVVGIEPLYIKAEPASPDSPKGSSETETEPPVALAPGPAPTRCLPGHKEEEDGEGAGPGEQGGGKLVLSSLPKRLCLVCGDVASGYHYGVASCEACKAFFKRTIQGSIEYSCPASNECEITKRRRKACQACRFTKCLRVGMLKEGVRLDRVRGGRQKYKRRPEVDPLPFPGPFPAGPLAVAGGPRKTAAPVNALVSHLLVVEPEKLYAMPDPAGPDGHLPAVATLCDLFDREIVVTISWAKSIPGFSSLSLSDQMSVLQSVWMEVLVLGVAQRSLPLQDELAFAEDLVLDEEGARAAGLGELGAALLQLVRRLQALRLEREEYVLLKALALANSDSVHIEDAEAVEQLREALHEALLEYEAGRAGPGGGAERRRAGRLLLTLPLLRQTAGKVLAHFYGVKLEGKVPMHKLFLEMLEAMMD
# Estrogen receptor (Homo sapiens), sequence (P03372 whole entry, looked up, the tested form may be a part): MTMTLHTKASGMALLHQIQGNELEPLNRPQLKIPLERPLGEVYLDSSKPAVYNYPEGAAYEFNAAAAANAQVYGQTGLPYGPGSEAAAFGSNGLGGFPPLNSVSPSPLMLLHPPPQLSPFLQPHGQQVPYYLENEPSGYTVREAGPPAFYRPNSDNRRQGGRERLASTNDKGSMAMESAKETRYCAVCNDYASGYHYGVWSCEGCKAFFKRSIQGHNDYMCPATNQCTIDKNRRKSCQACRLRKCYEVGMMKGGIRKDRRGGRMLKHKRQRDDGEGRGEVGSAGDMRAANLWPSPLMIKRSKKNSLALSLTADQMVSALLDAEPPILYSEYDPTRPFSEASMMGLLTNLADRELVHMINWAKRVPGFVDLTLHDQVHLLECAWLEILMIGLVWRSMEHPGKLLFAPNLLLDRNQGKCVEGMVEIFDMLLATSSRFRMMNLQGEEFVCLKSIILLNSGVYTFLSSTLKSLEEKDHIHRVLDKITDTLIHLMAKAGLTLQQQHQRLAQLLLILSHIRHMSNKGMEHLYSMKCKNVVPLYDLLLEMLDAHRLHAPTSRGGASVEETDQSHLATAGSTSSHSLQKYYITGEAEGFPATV
# Transcription factor Sp1 (Homo sapiens), sequence (P08047 whole entry, looked up): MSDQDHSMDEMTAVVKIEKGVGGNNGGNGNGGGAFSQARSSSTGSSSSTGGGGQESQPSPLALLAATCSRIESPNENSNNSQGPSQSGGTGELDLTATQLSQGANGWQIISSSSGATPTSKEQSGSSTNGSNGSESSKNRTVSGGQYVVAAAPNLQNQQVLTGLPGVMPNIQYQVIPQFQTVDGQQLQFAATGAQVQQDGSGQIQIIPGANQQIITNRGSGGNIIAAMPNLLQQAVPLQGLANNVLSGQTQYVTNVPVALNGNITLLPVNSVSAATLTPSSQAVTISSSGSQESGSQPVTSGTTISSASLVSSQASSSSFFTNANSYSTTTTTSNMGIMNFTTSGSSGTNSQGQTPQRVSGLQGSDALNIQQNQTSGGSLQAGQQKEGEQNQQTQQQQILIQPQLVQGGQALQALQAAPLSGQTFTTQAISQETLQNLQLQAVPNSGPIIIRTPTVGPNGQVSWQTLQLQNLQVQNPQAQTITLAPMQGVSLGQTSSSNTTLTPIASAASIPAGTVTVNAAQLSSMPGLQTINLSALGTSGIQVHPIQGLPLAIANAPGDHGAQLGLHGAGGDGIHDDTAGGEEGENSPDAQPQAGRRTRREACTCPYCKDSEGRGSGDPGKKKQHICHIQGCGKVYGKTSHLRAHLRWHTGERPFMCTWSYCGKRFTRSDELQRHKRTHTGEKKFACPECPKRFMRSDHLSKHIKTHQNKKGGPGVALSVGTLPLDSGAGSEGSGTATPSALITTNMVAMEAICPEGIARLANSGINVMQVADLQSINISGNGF
# Nuclear receptor subfamily 1 group I member 3 (Homo sapiens), sequence (Q14994 whole entry, looked up, the tested form may be a part): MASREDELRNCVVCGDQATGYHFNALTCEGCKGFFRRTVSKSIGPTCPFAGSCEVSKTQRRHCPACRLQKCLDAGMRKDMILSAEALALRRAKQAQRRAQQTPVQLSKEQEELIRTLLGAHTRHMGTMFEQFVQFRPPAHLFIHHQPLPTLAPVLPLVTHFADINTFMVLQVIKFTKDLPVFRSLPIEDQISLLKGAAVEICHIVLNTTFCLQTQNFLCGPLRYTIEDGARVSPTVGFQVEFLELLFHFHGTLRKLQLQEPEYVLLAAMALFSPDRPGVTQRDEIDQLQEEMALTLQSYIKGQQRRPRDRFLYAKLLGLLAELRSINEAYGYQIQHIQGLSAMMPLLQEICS
smiles,measurement,setting,value
CC1CCC(C(=O)O)CC1 (stereo not drawn),outcome,[1],inactive
same,outcome,[2],inactive
same,outcome,[3],inactive
same,outcome,[4],inactive
same,outcome,[5],inactive
same,outcome,[6],inactive
same,outcome,[7],inactive
same,outcome,[8],inactive
same,outcome,[9],inactive
same,outcome,[10],inactive
same,outcome,[11],inactive
same,outcome,[12],inactive
same,outcome,[13],inactive
same,outcome,[14],inactive
same,outcome,[15],inactive
same,outcome,[16],inactive
same,outcome,[17],inactive
CCCCCCCCCCCCOC(=O)c1cc(O)c(O)c(O)c1,AC50,[1],2.94 µM (active)
same,outcome,[2],inactive
same,outcome,[3],inactive
same,outcome,[4],inactive
same,outcome,[5],inactive
same,AC50,[6],2.85 µM (active)
same,outcome,[7],inactive
same,outcome,[8],inactive
same,outcome,[9],inactive
same,outcome,[10],inactive
same,outcome,[11],inactive
same,outcome,[12],inactive
same,AC50,[13],11.1 µM (active)
same,AC50,[15],11.1 µM (active)
same,outcome,[16],inactive
same,outcome,[17],inactive
C=CC(=O)OCCC(F)(F)C(F)(F)C(F)(F)C(F)(F)C(F)(F)C(F)(F)C(F)(F)C(F)(F)F,outcome,[1],inactive
same,outcome,[2],inactive
same,outcome,[3],inactive
same,outcome,[4],inactive
same,outcome,[5],inactive
same,outcome,[6],inactive
same,outcome,[7],inactive
same,outcome,[8],inactive
same,outcome,[9],inactive
same,outcome,[10],inactive
same,outcome,[11],inactive
same,outcome,[12],inactive
same,outcome,[18],inactive
same,AC50,[13],11 µM (active)
same,outcome,[14],inactive
same,outcome,[15],inactive
Cc1ccc(N=Nc2c(O)ccc3ccccc23)c(C)c1,AC50,[1],2.81 µM (active)
same,outcome,[2],inactive
same,outcome,[3],inactive
same,outcome,[4],inactive
same,outcome,[5],inactive
same,outcome,[6],inactive
same,outcome,[7],inactive
same,outcome,[8],inactive
same,outcome,[9],inactive
same,outcome,[10],inactive
same,outcome,[11],inactive
same,AC50,[12],2.55 µM (active)
same,AC50,[13],6.5 µM (active)
same,outcome,[15],inactive
same,outcome,[16],inactive
same,outcome,[17],inactive
C[C@]12CC[C@@H]3c4ccc(O)cc4CC[C@H]3[C@@H]1CC[C@@H]2OC(=O)CCC1CCCC1,AC50,[1],3.89 µM (active)
same,AC50,[2],100 µM (active)
same,outcome,[3],inactive
same,AC50,[4],163 µM (active)
same,outcome,[5],inactive
same,outcome,[6],inactive
same,outcome,[7],inactive
same,outcome,[8],inactive
same,outcome,[9],inactive
same,outcome,[10],inactive
same,outcome,[11],inactive
same,outcome,[12],inactive
same,AC50,[13],0.0823 µM (active)
same,outcome,[15],inactive
same,outcome,[17],inactive
CCCCC(CC)C(=O)OCCOCCOCCOCCOC(=O)C(CC)CCCC (stereo not drawn),AC50,[1],27.5 µM (active)
same,outcome,[2],inactive
same,outcome,[3],inactive
same,outcome,[4],inactive
same,outcome,[5],inactive
same,outcome,[6],inactive
same,outcome,[7],inactive
same,outcome,[8],inactive
same,outcome,[9],inactive
same,outcome,[10],inactive
same,outcome,[11],inactive
same,AC50,[12],27.8 µM (active)
same,outcome,[13],inactive
same,outcome,[15],inactive
same,outcome,[16],inactive
same,outcome,[19],inactive
Clc1ccc2c(Cl)ccnc2c1,outcome,[1],inactive
same,AC50,[2],41.2 µM (active)
same,outcome,[3],inactive
same,outcome,[4],inactive
same,outcome,[5],inactive
same,outcome,[6],inactive
same,outcome,[7],inactive
same,outcome,[8],inactive
same,outcome,[9],inactive
same,outcome,[10],inactive
same,outcome,[11],inactive
same,outcome,[12],inactive
same,outcome,[13],inactive
same,outcome,[14],inactive
same,outcome,[15],inactive
same,outcome,[17],inactive
O=C1Cc2ccccc2N1c1c(Cl)cccc1Cl,AC50,[1],0.484 µM (active)
same,outcome,[2],inactive
same,outcome,[3],inactive
same,outcome,[4],inactive
same,outcome,[5],inactive
same,outcome,[6],inactive
same,outcome,[7],inactive
same,outcome,[8],inactive
same,outcome,[9],inactive
same,outcome,[10],inactive
same,outcome,[11],inactive
same,AC50,[12],1.4 µM (active)
same,AC50,[13],4.59 µM (active)
same,outcome,[15],inactive
same,outcome,[19],inactive
same,outcome,[17],inactive

# — PubChem BioAssay (EPA / NIEHS)
